Experimental findings from PubChem BioAssay (NCATS) are described below.

Records with an inconclusive call do not appear. Entries that show only a call come without a potency. Calls of active or inactive are those of the source. Calls follow the shape of the dose curve; as a rule, active = well fitted inhibition curve with a large enough effect; inconclusive = small, poorly fitted or top-dose-only effect; inactive = flat fitted curve, though single readings scatter.

In the assay the target is Calcium and integrin-binding protein 1 (Homo sapiens) (UniProt Q99828). The experiment in a line: Primary qHTS for Identification of Calcium Integrin Binding Protein 1 (CIB1) Competitor (AID 1508620).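 Also: GST tagged CIB1 binding a fluorescein labelled alphaIIb integrin peptide tracer; top concentration of the series differs between compounds.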 The conditions noted are these: CIB1-GST / FITC-alphaIIb peptide fluorescence polarization; series mostly up to 114 µM. The gist of the method: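 Fluorescence polarization competition: CIB1-GST (1 uM final) preincubated with compound 15 min at room temperature, then FITC-labeled alphaIIb peptide (100 nM final) added for another 15 min. Polarization read at Ex 480/Em 540.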
Sequence of Calcium and integrin-binding protein 1 (Homo sapiens) (Q99828 whole entry, looked up): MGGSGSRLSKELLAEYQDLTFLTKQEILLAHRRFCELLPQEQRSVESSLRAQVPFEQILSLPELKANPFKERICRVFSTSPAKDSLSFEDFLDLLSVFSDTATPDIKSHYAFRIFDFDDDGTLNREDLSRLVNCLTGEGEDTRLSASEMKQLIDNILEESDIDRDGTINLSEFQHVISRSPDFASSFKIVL
In general terms: In qHTS, concentration-response curves come from the screen itself.
In the case of `COc1ccc(C2Nc3ccc(Cl)cc3C(=O)N2Cc2ccccc2)cc1COc1ccc(NC(C)=O)cc1` (configuration not stated), the Potency result was “inactive”.
Next, `Cc1cc2c(s1)c1cnn(Cc3ccc(C(C)(C)C)cc3)c(=O)c1n2C`: “inactive”; `CCC(=O)NC(C)c1cc(Cl)c2cccnc2c1O` (configuration not stated): “inactive”; `CC(C)(C)OC(=O)NCC(=O)NNC(=O)C(C(=O)OCc1ccccc1)c1ccccc1` (configuration not stated): “inactive”.
Next, `Fc1ccc(CNc2nc(-c3ccccc3C(F)(F)F)nc3ccccc23)cc1`: “inactive”; `O=C1c2ccccc2C(=O)N1c1cccc2cnccc12`: “inactive”; `O=C1Nc2ccccc2/C1=C\c1ccc([N+](=O)[O-])cc1`: “inactive”.
Next, `CC(=O)Nc1sc2c(c1-c1nc3ccccc3s1)CN(C(C)C)C2`: “inactive”.
Turning to `CC(=O)Nc1cc2c(s1)CNCC2`, the Potency result is “inactive”.
Next, `O=C1CCCC2=C1C(c1[nH]ncc1Cl)N=C(Nc1ccccc1)N2` (configuration not stated): “inactive”; `O=C1CCCC2=C1C(c1[nH]ncc1Cl)NC(=NCCc1ccc(O)cc1)N2` (configuration not stated): “inactive”.
Next, `c1nc(NCCC2CCCO2)c2cc(-c3ccc4c(c3)OCO4)ccc2n1` (configuration not stated): “inactive”; `CN(C)C(=O)c1cccc(-c2csc(N3CCC(C(N)=O)CC3)n2)c1`: “inactive”; `COc1ccc(C2Nc3ccccc3C(=O)N2Cc2ccco2)cc1` (configuration not stated): “inactive”.
As for `Cc1ccc(OCCn2c(CCNC(=O)c3ccc(C(F)(F)F)cc3)nc3ccccc32)cc1`, the Potency result was “inactive”.
Next, `Cc1cc(N[S+](=O)([O-])c2ccc(NC(=O)Cc3ccc(F)c(F)c3)cc2)no1`: “inactive”; `CCOC(=O)c1ccoc1-c1ccc2ncnc(NCc3ccc(C)o3)c2c1`: “inactive”; `CC(C)(C)OC(=O)Cc1nnc(-c2nc3ccccc3[nH]2)o1`: “inactive”.
Next, `Cc1cc(NCc2ccc(NC(=O)Cc3ccc(Cl)c(Cl)c3)cc2)no1`: “inactive”; `O=C(/C=C/c1ccc(C(F)(F)F)cc1)Nc1cccc([S+](=O)([O-])Nc2ccccc2F)c1`: “inactive”.
Consider `O=C(NCCc1nc2ccccc2n1CCCc1ccccc1)C1CCCCC1`, for which the Potency result is “inactive”.
Next, `CCOc1ccc(CCNC(=O)c2cc3sccc3n2Cc2ccccc2)cc1OCC`: “inactive”.
